# Results filed as inconclusive are left out. The source made the active and inactive calls. Calls come from the whole dose curve; as a rule, active = well fitted cell-killing curve with a large enough effect in the repeat runs; inconclusive = weak or mixed curves, or effect the other way; inactive = flat fitted curve, though single readings scatter.
# Assay: cAMP Responsive Elements (CRE) small molecule antagonists, cell-based qHTS assay: qHTS cell viability counter screen (AID 2060913); note: nearly all actives have a fitted effect of over 40% in size
# Details: CRE-bla HEK293T viability, CellTiter-Glo luminescence, 5 h; series mostly up to 92.4 µM; viability change, negative = cytotoxic: at the top concentration
# Method in brief: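 Viability of NKH477-stimulated (0.25 uM final) CRE-bla HEK293T cells is measured by CellTiter-Glo luminescence following 3 hrs compound exposure at 37 C.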
# % is set by controls: 0 for no effect and ±100 for the full control effect; potency is the fitted concentration of half-maximal effect.
Compound,"viability change, negative = cytotoxic",Potency
C=C(Cl)CSC(=S)N(CC)CC,-6.6% (inactive),–
O=C(CCl)Nc1ccccc1,11.1% (inactive),–
CCC1(c2ccccc2)C(=O)N(COC)C(=O)N(COC)C1=O,1.7% [at 42.5 µM] (inactive),–
NCC1(CC(=O)O)CCCCC1,6.16% [at 42.5 µM] (inactive),–
CN1CC[C@]23c4c5ccc(O)c4O[C@H]2[C@@H](O)C=C[C@H]3[C@H]1C5,4.75% (inactive),–
CC(Oc1ccc(Oc2ncc(C(F)(F)F)cc2Cl)cc1)C(=O)O (stereo not given),-4.63% (inactive),–
Clc1cnc(Oc2ccc(Oc3ncc(Cl)cc3Cl)cc2)c(Cl)c1,–,inactive
NC(=O)c1ccc(N)nc1,4.37% (inactive),–
Oc1ccccc1-c1ccccc1,–,inactive
CCN(CC)C(=O)[C@@H]1C=C2c3cccc4[nH]cc(c34)C[C@H]2N(C)C1,-0.733% [at 240 µM] (inactive),–
OC(Cn1cncn1)(c1ccc(F)cc1)c1ccccc1F (stereo not given),-7.51% (inactive),–
O=C1CC(=O)NC(=O)N1,-0.326% (inactive),–
CSc1ccc(C(=O)C(C)(C)N2CCOCC2)cc1,-11.8% (inactive),–
CCCCCc1cc(O)cc(O)c1,–,inactive
CC1(C)CC/C(=C/c2ccc(Cl)cc2)C1(O)Cn1cncn1 (stereo not given),0.26% (inactive),–
C=CCOC(Cn1ccnc1)c1ccc(Cl)cc1Cl (stereo not given),–,inactive
O=[N+]([O-])c1ccc(O)c([N+](=O)[O-])c1,–,54.5 µM (active)
CN1CSC(=S)N(C)C1,–,inactive
CC[C@H]1C[C@H]2[C@@H]3CCC4=CC(=O)CC[C@@H]4[C@H]3CC[C@]2(C)[C@H]1O,-3.45% [at 42.5 µM] (inactive),–
O=C(N[C@@H]1N=C(c2ccccc2F)c2cccc3c2N(CC3)C1=O)c1cc2ccccc2[nH]1,-1.16% [at 42.5 µM] (inactive),–

Compound,"viability change, negative = cytotoxic",Potency
CC[N+]1(C)CCCC(OC(=O)C(O)(c2ccccc2)c2ccccc2)C1 (stereo not given),1.35% [at 42.5 µM] (inactive),–
CC(C)N(C(=O)CCl)c1ccccc1,–,inactive
CCCCCCCCCC[N+](C)(C)CCCCCCCCCC,–,30.6 µM (active)
O=S(=O)(O)O,–,inactive
CCCCCCCc1ccc(O)cc1,-5.77% (inactive),–
Oc1ccc2c3c1O[C@H]1[C@@H](O)C=C[C@H]4[C@@H](C2)NCC[C@@]341,-2.4% (inactive),–
O=[N+]([O-])c1cccc(CCl)c1,-9.58% (inactive),–
c1ccc2nc(N3CCNCC3)ccc2c1,6.84% [at 42.5 µM] (inactive),–
CC(C)[N+](=O)[O-],8.99% (inactive),–
[O-][Cl+]O,1.66% (inactive),–
CCC(Cl)[N+](=O)[O-] (stereo not given),1.3% (inactive),–
O=[N+]([O-])c1cc([N+](=O)[O-])c2ccccc2c1,0.77% (inactive),–
CC1CC(CC2CCC(N)C(C)C2)CCC1N (stereo not given),6.34% (inactive),–
CCOC(=O)C(C)OC(=O)c1cc(Oc2ccc(C(F)(F)F)cc2Cl)ccc1[N+](=O)[O-] (stereo not given),–,inactive
CCSC(C)CC1CC(=O)C(/C(CC)=N/OC/C=C/Cl)=C(O)C1 (stereo not given),1.26% [at 42.5 µM] (inactive),–
COc1ccccc1N1CCNCC1,5.17% [at 42.5 µM] (inactive),–
O=C(O)CCl,–,inactive
COc1ccc(C(O)(c2cncnc2)C2CC2)cc1 (stereo not given),8.19% (inactive),–
Cc1cccc(C)c1NC1=NCCCS1,-1.78% [at 42.5 µM] (inactive),–
COC[C@@H](NC(C)=O)C(=O)NCc1ccccc1,6.45% [at 42.5 µM] (inactive),–

# Reference: PubChem BioAssay (Tox21)
